Test results: PubChem BioAssay AID1159580 (chemical genetic matrix, 2015)
Where “and” joins values, the source holds several entries; their conditions need not be identical. Identical values can stand only once. About 2,000 (36%) of roughly 5,500 compounds were called active. Not shown: some 18% with an inconclusive outcome. No stated cut-off is given here; in the data, active means normalized growth mostly below about 0.91 (no sharp cut-off); inconclusive means no clear call, values can overlap the other calls; inactive means mostly above about 0.92. The list shows a part of the results.

Test: chemical genetic growth profiling, strain panel (AID 1159580);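 further: tested at 20 µM; growth read once vehicle control cultures reached saturation at 30 °C; 1 = growth at the plate median or of vehicle wells; lower values mean less growth of the strain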
Settings: S. cerevisiae deletion strains, growth OD

Measured: normalized growth

CCC(CCC(C)[C@H]1CCC2C3CC=C4C[C@@H](O)CC[C@]4(C)C3CC[C@@]21C)C(C)C (stereo partly drawn)
inactive: locus YAL013W, strain DEP1, active compounds read low 0.998 | locus YAL021C, strain ccr4, active compounds read low 1.01 | locus YAL026C, strain drs2, active compounds read low 1.01 | locus YAL030W, strain snc1, active compounds read low 1.01 | locus YBL061C, strain skt5, active compounds read low 1.02 | locus YBR009C, strain hhf1, active compounds read low 1.02 | locus YBR021W, strain FUR4, active compounds read low 1.02 | locus YBR023C, strain chs3, active compounds read low 1.01 | locus YBR171W, strain sec66, active compounds read low 1.04 | locus YBR229C, strain ROT2, active compounds read low 0.988 | locus YBR231C, strain swc5, active compounds read low 1.01 | locus YBR279W, strain paf1, active compounds read low 1.01 | locus YCL011C, strain gbp2, active compounds read low 1.02 | locus YCL016C, strain dcc1, active compounds read low 1.02 | locus YCL029C, strain bik1, active compounds read low 0.999 | locus YCL061C, strain MRC1, active compounds read low 1.02 | locus YCL069W, strain vba3, active compounds read low 1.02 | locus YCR088W, strain abp1, active compounds read low 1.02 | locus YDL005C, strain med2, active compounds read low 1.02 | locus YDL035C, strain GPR1, active compounds read low 1.05 | locus YDL040C, strain nat1, active compounds read low 1.02 | locus YDL074C, strain BRE1, active compounds read low 1.05 | locus YDL101C, strain DUN1, active compounds read low 0.973 | locus YDL134C, strain PPH21, active compounds read low 0.97 | locus YDL185W, strain tfp1, active compounds read low 0.976 | locus YDL192W, strain arf1, active compounds read low 1.02 | locus YDR001C, strain nth1, active compounds read low 1.01 | locus YDR069C, strain doa4, active compounds read low 1.03 | locus YDR101C, strain arx1, active compounds read low 1.03 | locus YDR137W, strain rgp1, active compounds read low 1.01 | locus YDR150W, strain NUM1, active compounds read low 0.997 | locus YDR159W, strain sac3, active compounds read low 1.04 | locus YDR162C, strain NBP2, active compounds read low 0.994 | locus YDR195W, strain ref2 1.03 | locus YDR297W, strain sur2, active compounds read low 1.03 | locus YDR318W, strain mcm21, active compounds read low 0.986 | locus YDR334W, strain swr1, active compounds read low 1.03 | locus YDR335W, strain msn5, active compounds read low 1.01 | locus YDR388W, active compounds read low 0.975 | locus YDR392W, strain spt3, active compounds read low 1.02 | locus YDR502C, strain sam2, active compounds read low 0.973 | locus YEL003W, strain gim4, active compounds read low 1.01 | locus YEL037C, strain rad23, active compounds read low 1.02 | locus YEL061C, strain CIN8 (second series), active compounds read low 1.02 | locus YER015W, strain faa2, active compounds read low 1.01 | locus YER016W, strain bim1, active compounds read low 1.02 | locus YER110C, active compounds read low 0.979 | locus YER111C, strain swi4, active compounds read low 1.02 | locus YER155C, strain BEM2 (second series), active compounds read low 1.04 | locus YER155C, strain BEM2, active compounds read low 0.982 | locus YER167W, strain BCK2, active compounds read low 1.01 | locus YFR010W, strain ubp6, active compounds read low 1.02 | locus YGL078C, strain dbp3, active compounds read low 0.983 | locus YGL086W, strain mad1, active compounds read low 0.989 | locus YGL167C, strain pmr1, active compounds read low 1.03 | locus YGL173C, strain kem1, active compounds read low 1.02 | locus YGL227W, strain vid30, active compounds read low 1.02 | locus YGL240W, strain doc1, active compounds read low 1.03 | locus YGL248W, strain PDE1, active compounds read low 0.978 | locus YGL253W, strain hxk2, active compounds read low 1.02 | locus YGR135W, strain pre9, active compounds read low 0.958 | locus YGR252W, strain gcn5, active compounds read low 0.929 | locus YHR013C, strain ard1, active compounds read low 1.04 | locus YHR027C, strain rpn1, active compounds read low 1.01 | locus YHR030C, strain SLT2, active compounds read low 0.996 | locus YHR079C, strain IRE1 (second series), active compounds read low 0.987 | locus YHR079C, strain IRE1, active compounds read low 0.984 | locus YHR094C, strain hxt1, active compounds read low 0.984 | locus YHR129C, strain ARP1, active compounds read low 0.994 | locus YHR142W, strain chs7, active compounds read low 1.02 | locus YHR200W, strain rpn10, active compounds read low 0.961 | locus YIL066C, strain RNR3, active compounds read low 1.01 | locus YIL073C, strain SPO22, active compounds read low 1.02 | locus YIL125W, strain kgd1, active compounds read low 0.993 | locus YIR030C, strain dcg1, active compounds read low 0.986 | locus YJL092W, strain hpr5, active compounds read low 1.02 | locus YJL095W, strain BCK1 (second series), active compounds read low 1.01 | locus YJL095W, strain BCK1, active compounds read low 0.972 and 0.979 | locus YJL115W, strain asf1, active compounds read low 1 | locus YJL129C, strain trk1, active compounds read low 1.03 | locus YJL134W, strain LCB3, active compounds read low 0.991 | locus YJL154C, strain vps35, active compounds read low 1.02 | locus YJL164C, strain tpk1, active compounds read low 1.01 | locus YJL166W, strain qcr8, active compounds read low 1.02 | locus YJL168C, strain set2, active compounds read low 0.988 | locus YJL187C, strain SWE1 (second series), active compounds read low 0.977 | locus YJL187C, strain SWE1, active compounds read low 1.01 | locus YJR043C, strain POL32, active compounds read low 1.06 | locus YJR066W, strain TOR1, active compounds read low 0.915 | locus YKL009W, strain mrt4, active compounds read low 1.01 | locus YKL068W, active compounds read low 0.981 | locus YKL085W, strain MDH1 (second series), active compounds read low 0.998 | locus YKL085W, strain MDH1, active compounds read low 0.998 | locus YKL160W, strain elf1, active compounds read low 1.01 | locus YKR001C, strain vps1, active compounds read low 1 | locus YKR026C, strain gcn3, active compounds read low 1.02 | locus YKR091W, strain srl3, active compounds read low 1.01 | locus YLL001W, strain dnm1, active compounds read low 1.01 | locus YLL026W, active compounds read low 1.02 | locus YLL041C, strain sdh2, active compounds read low 1.01 | locus YLR027C, strain aat2, active compounds read low 1.02 | locus YLR039C, strain RIC1, active compounds read low 1.04 | locus YLR058C, strain SHM2, active compounds read low 0.998 | locus YLR102C, strain apc9, active compounds read low 0.976 | locus YLR113W, strain HOG1, active compounds read low 0.97 | locus YLR221C, strain rsa3, active compounds read low 1.01 | locus YLR258W, strain gsy2, active compounds read low 1 | locus YLR262C, strain YPT6 (second series), active compounds read low 1.03 | locus YLR262C, strain YPT6, active compounds read low 1.05 | locus YLR268W, strain sec22, active compounds read low 1.01 | locus YLR320W, strain mms22, active compounds read low 1.03 | locus YLR342W, strain FKS1 (second series), active compounds read low 1.08 | locus YLR342W, strain FKS1, active compounds read low 1.03 | locus YLR357W, strain rsc2, active compounds read low 1 | locus YLR370C, strain arc18, active compounds read low 1.01 | locus YLR371W, strain rom2, active compounds read low 1 | locus YLR384C, strain iki3, active compounds read low 1.02 | locus YLR418C, strain cdc73, active compounds read low 0.964 | locus YML016C, strain PPZ1, active compounds read low 1 | locus YML032C, strain rad52, active compounds read low 1.01 | locus YML120C, strain ndi1, active compounds read low 1.01 | locus YML124C, strain tub3, active compounds read low 0.986 | locus YMR058W, strain fet3, active compounds read low 1.02 | locus YMR078C, strain ctf18, active compounds read low 0.971 | locus YMR125W, strain sto1, active compounds read low 1.01 | locus YMR129W, active compounds read low 1.01 | locus YMR205C, strain PFK2, active compounds read low 1.03 | locus YMR223W, strain ubp8, active compounds read low 0.987 | locus YMR231W, strain pep5, active compounds read low 0.997 | locus YMR307W, strain GAS1, active compounds read low 0.996 | locus YNL067W, strain RPL9B, active compounds read low 0.988 | locus YNL071W, strain lat1, active compounds read low 1.01 | locus YNL128W, strain TEP1, active compounds read low 1.01 | locus YNL153C, strain GIM3, active compounds read low 0.986 | locus YNL183C, strain NPR1, active compounds read low 0.905 | locus YNL209W, strain ssb2, active compounds read low 1.01 | locus YNL233W, strain BNI4, active compounds read low 0.968 | locus YNL248C, strain rpa49, active compounds read low 1.01 | locus YNL250W, strain rad50, active compounds read low 0.961 | locus YNL271C, strain bni1, active compounds read low 0.974 | locus YNL298W, strain CLA4, active compounds read low 0.993 | locus YNL307C, strain MCK1, active compounds read low 0.978 | locus YNL322C, strain KRE1 (second series), active compounds read low 1.01 | locus YNR049C, strain mso1, active compounds read low 1.01 | locus YNR052C, strain pop2, active compounds read low 0.973 | locus YOL006C, strain TOP1, active compounds read low 1.1 | locus YOL012C, strain htz1 0.713 | locus YOL147C, strain pex11, active compounds read low 0.989 | locus YOR001W, strain rrp6, active compounds read low 1.03 | locus YOR061W, strain CKA2, active compounds read low 1.02 | locus YOR069W, strain VPS5, active compounds read low 0.99 | locus YOR070C, strain gyp1, active compounds read low 1.05 | locus YOR080W, strain dia2, active compounds read low 1.02 | locus YOR083W, strain WHI5, active compounds read low 1.02 | locus YOR106W, strain vam3, active compounds read low 1.02 | locus YOR136W, strain idh2, active compounds read low 0.971 | locus YOR144C, strain elg1, active compounds read low 0.988 | locus YOR184W, strain ser1, active compounds read low 1.05 | locus YOR231W, strain MKK1, active compounds read low 0.991 | locus YOR265W, strain rbl2, active compounds read low 1.02 | locus YOR270C, strain vph1, active compounds read low 1.03 | locus YOR290C, strain snf2, active compounds read low 1.02 | locus YOR316C, strain cot1, active compounds read low 0.978 | locus YPL051W, strain arl3, active compounds read low 1.04 | locus YPL078C, strain atp4, active compounds read low 1.01 | locus YPL106C, strain sse1, active compounds read low 1.01 | locus YPL240C, strain hsp82, active compounds read low 1.01 | locus YPL256C, strain CLN2, active compounds read low 0.989 | locus YPR119W, strain clb2, active compounds read low 0.97 | locus YPR141C, strain kar3, active compounds read low 0.972 | locus YPR163C, strain tif3, active compounds read low 0.979 | locus YPR167C, strain met16, active compounds read low 0.97 | strain wtn01, active compounds read low 1.01
